MenB inh = inhibitors of Mycobacterium tuberculosis MenB enzyme. hit rate 0.43% among 100,000. P9WNP5. inhibition, % (no concentration beside the values). MenB enzyme assay, absorbance read-out. AID 540299; in the data active = inhibition above about 21%, passing the limit was not always enough
MbtI inh = inhibitors of Mycobacterium tuberculosis siderophore enzyme MbtI; P9WFX0; inhibition, % (test concentration not listed); purified MbtI enzyme, fluorescence intensity read-out; AID 493033; hit rate 0.89% among 100,000; in the data active = inhibition mostly above about 56%, no sharp cut-off; inactive = mostly below about 77%
Polio RdRp inh = poliovirus RNA polymerase inhibition; P03300; poliovirus polymerase elongation, fluorescence polarization; stronger effect = lower value; % elongation, % (compound at 16.7 µg/mL); hit rate 0.66% among 150,000; in the data active = % elongation below about 90%
Target sequence (P03300 1749-2209 limits assumed): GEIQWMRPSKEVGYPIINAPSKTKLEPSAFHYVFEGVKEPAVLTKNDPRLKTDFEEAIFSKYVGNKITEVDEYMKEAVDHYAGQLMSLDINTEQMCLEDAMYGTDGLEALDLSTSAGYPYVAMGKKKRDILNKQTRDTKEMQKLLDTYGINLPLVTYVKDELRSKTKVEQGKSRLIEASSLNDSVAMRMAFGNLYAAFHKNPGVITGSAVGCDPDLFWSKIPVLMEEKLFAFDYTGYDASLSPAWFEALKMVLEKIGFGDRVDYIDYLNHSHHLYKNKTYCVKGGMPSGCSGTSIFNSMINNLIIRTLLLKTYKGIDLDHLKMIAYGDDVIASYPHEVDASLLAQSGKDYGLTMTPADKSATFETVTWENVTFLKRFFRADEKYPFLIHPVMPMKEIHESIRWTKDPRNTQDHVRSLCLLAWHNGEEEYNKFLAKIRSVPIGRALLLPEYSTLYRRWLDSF
* hit, by the source's call. Hits are enriched below; roughly 1.4% of the tested compounds scored in any of these assays.

O=C(NC1CCN(Cc2ccccc2)CC1)c1ccc(Cn2c(=O)c3ccccc3n(Cc3ccc(F)cc3)c2=O)cc1 was read as Polio RdRp inh 104.
For Cn1ncc2c(c(SCc3ccc(Cl)cc3Cl)nn2C)c1=O the results were MenB inh -17, MbtI inh 21 and Polio RdRp inh 101.
O=C(CCc1ccccc1)NN1C(=O)c2ccccc2C1=O was read as MenB inh -15, MbtI inh -7 and Polio RdRp inh 100.
O=c1c2c([nH]c3ccccc13)CCCCC2 was read as MenB inh 35*, MbtI inh 20 and Polio RdRp inh 100.
Screening NNC(=O)Cc1nc2ccccc2[nH]1 returned MenB inh -38 and Polio RdRp inh 107.
`CCOC(=O)c1c(NC(=O)c2cc(-c3cccc(Cl)c3)on2)sc(C)c1C` gave Polio RdRp inh 96.
Cc1coc2cc3oc(=O)c(CCC(=O)N4CCCC4)c(C)c3cc12 was read as MenB inh 23, MbtI inh 49 and Polio RdRp inh 100.
O=C(Nc1nc(-c2ccccc2)cs1)C1CCC1 was read as MenB inh -29, MbtI inh 10 and Polio RdRp inh 100.
Screening CCN1CCN(Cc2ccc(N)cc2)CC1 returned MenB inh -8 and Polio RdRp inh 107.
Cc1nnc(SCC(=O)Nc2ccc(Cl)cc2Cl)n1C was read as MbtI inh -13 and Polio RdRp inh 101.
COC(=O)c1nnn(-c2nonc2N)c1CN(C)C was read as MenB inh -27, MbtI inh -8 and Polio RdRp inh 102.
C=CCn1c(NC(=O)c2ccccc2)c(C(=O)OCC)sc1=S was read as MenB inh -137, MbtI inh 78* and Polio RdRp inh 96.
For O=c1c2c(-c3cccs3)csc2ncn1/N=C/c1ccccc1F the results were MenB inh -19, MbtI inh -2 and Polio RdRp inh 106.
For O=c1[nH]c(=S)[nH]nc1Cc1ccc(Cl)c(Cl)c1 the results were MenB inh -27, MbtI inh 58* and Polio RdRp inh 102.
`CCN1CCCC1CN(Cc1cc2cc(OC)ccc2[nH]c1=O)C(=O)Nc1ccccc1` (centres undefined) gave MenB inh 19, MbtI inh 89 and Polio RdRp inh 102.
For Cc1c(Cl)sn(-c2ccc(Cl)cc2)c1=O the results were MenB inh 7, MbtI inh 101* and Polio RdRp inh 101.
Screening NC(=S)Nc1ccc(OCc2ccccc2)cc1 returned MenB inh -41, MbtI inh 9 and Polio RdRp inh 103.
O=C(CSc1nc2cc(Cl)ccc2o1)NC1CCCC1 was read as MbtI inh -1 and Polio RdRp inh 103.
Screening Cc1ccc(N=C2NN=C(c3ccccc3)C(C(=O)Nc3ccc4c(c3)OCO4)S2)cc1 (centres undefined) returned MenB inh -7, MbtI inh 39 and Polio RdRp inh 85*.
Screening Cc1ccc(C)c(N=C2N(C)CC(=O)N2Cc2cccnc2)c1 returned MenB inh -26, MbtI inh -4 and Polio RdRp inh 105.
For CCOC(=O)N1CCN(Cc2ccc(Cl)cc2)CC1 the results were MenB inh -1, MbtI inh -5 and Polio RdRp inh 102.
For CCN1CCN(C(=O)c2ccc(S(=O)(=O)N(CC)CC)cc2)CC1 the results were MenB inh 16, MbtI inh -2 and Polio RdRp inh 101.
`O=C(Nc1cccc(C2=NCCN2)c1)Nc1cccc(C2=NCCN2)c1` gave MenB inh 4 and Polio RdRp inh 68*.
Fc1ccc2nc(NCc3ccccc3)sc2c1 was read as MenB inh -2, MbtI inh 61 and Polio RdRp inh 84*.
For O=C(CCCn1sc2ccccc2c1=O)NCc1cccs1 the results were MenB inh -13, MbtI inh 82* and Polio RdRp inh 105.
For CCOC(=O)/C(=C\c1cc(Br)c(O)c(OC)c1)C1=Nn2c(C)nnc2SC1 the results were MenB inh -148, MbtI inh 18 and Polio RdRp inh 100.
`CN(C(=O)COC(=O)c1ccc(Cl)cc1O)C1CCS(=O)(=O)C1` (centres undefined) gave MenB inh 8, MbtI inh -55 and Polio RdRp inh 106.
For O=C(O)c1ccc(CS(=O)(=O)c2ccccc2)o1 the results were MenB inh -10, MbtI inh 7 and Polio RdRp inh 99.
For CC1C(=O)NN=C1C(=O)N=Nc1c(O)[nH]c2ccccc12 (centres undefined) the results were MenB inh -67, MbtI inh 11 and Polio RdRp inh 102.
Screening Cc1cccc(N2C(=O)CC(Sc3ncn[nH]3)C2=O)c1 (centres undefined) returned MenB inh 10, MbtI inh 99* and Polio RdRp inh 97.
Screening CCOc1c(OC)cc(C#N)cc1C(=O)O returned MenB inh 6, MbtI inh -13 and Polio RdRp inh 102.

Compound activity deposited in PubChem BioAssay by ICCB-Longwood Screening Facility, Harvard Medical School.
